Source: PubChem BioAssay (Tox21)
Inconclusive results are not listed. The source made the active and inactive calls. Unless noted, calls come from the whole dose curve.

Assays:
[1] = qHTS assay to identify small molecule agonists of the sonic hedgehog signaling (Shh) pathway (AID 1259368);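 note: NIH/3T3-derived 3T3Gli1-Luc cells carrying a stable Gli1-driven firefly luciferase reporter; series mostly up to about 92 µM; nearly all actives have a fitted effect of over 15% in size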
Summary of the method: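 Luminescent signal was taken as a measure of Gli1-controlled luciferase expression in stably transfected NIH/3T3-derived cells that had been treated for 24 hr with compounds delivered in DMSO.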

[2] = qHTS assay to identify small molecule antagonists of the sonic hedgehog signaling (Shh) pathway (AID 1259369); note: nearly all actives have a fitted effect of over 45% in size; note: potency is the fitted concentration of half-maximal effect
Summary of the method: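 Screening used 3T3Gli1-Luc cells at 2,000 per well, compounds delivered in DMSO, and conditioned medium as agonist stimulus; plates incubated 24hr at 37 C and 5% CO2 before a 30min luciferase step.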

[3] = target: Estrogen receptor beta (Homo sapiens) (UniProt Q92731); assay: qHTS assay to identify small molecule agonists of the estrogen receptor beta (ER-beta) signaling pathway (AID 1259377; active = well fitted activation curve with a large enough effect in the signal ratio in the repeat runs, not every such curve was filed as active; the % refers to the signal ratio)
Summary of the method: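 In HEK293T cells bearing a UAS-beta-lactamase reporter under ER-beta control, DMSO-delivered compounds were incubated for 16 hr at 37C. Activity was detected as fluorescence 2 hours after LiveBLAzer B/G FRET substrate addition.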

[4] = target: Estrogen receptor beta (Homo sapiens) (UniProt Q92731); assay: qHTS assay to identify small molecule antagonists of the estrogen receptor beta (ER-beta) signaling pathway (AID 1259378; active = well fitted inhibition curve with a large enough effect in the signal ratio in the repeat runs, not every such curve was filed as active; the % refers to the signal ratio; note: potency is the fitted concentration of half-maximal effect)
Summary of the method: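 ER-beta-UAS-bla HEK293T cells in 2% charcoal-stripped FBS medium treated with compound plus 1nM final 17-beta-estradiol for 16 hr at 37C. Beta-lactamase reporter read by FRET substrate fluorescence after 2 hours at room temperature.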

[5] = qHTS assay to identify small molecule agonists of the androgen receptor (AR) signaling pathway in the presence of an antagonist - cell viability counter screen (AID 1259379; active = well fitted curve in the direction sought with a large enough effect in the repeat runs; an effect the other way counts as inactive or inconclusive;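 note: MDA-kb2 human breast cancer cells carrying an MMTV luciferase reporter; series mostly up to about 92 µM; nearly all actives have a fitted effect of over 25% in size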)
Summary of the method: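 In MDA-kb2 cells (human breast carcinoma, MMTV-luciferase), compounds at 15 concentrations plus 3.0uM nilutamide; 16 hr, 37C, 0% CO2; CellTiter-Fluor fluorescence read for viability.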

[6] = qHTS assay to identify small molecule agonists of the estrogen receptor alpha (ER-alpha) signaling pathway in the presence of an antagonist - cell viability counter screen (AID 1259386; active = well fitted curve in the direction sought with a large enough effect in the repeat runs; an effect the other way counts as inactive or inconclusive;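 note: series mostly up to about 92 µM; cells exposed to compounds for 22 h at 37 °C before the viability read; nearly all actives have a fitted effect of over 30% in size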)
Summary of the method: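 Fluorescent CellTiter-Fluor viability signal from VM7Luc4E2 cells, with the reagent added during the final hour of a 22hr compound exposure at 37C in the presence of 10.0nM ICI-182,780.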

[7] = target: Progesterone receptor (Homo sapiens) (UniProt P06401); assay: qHTS assay to identify small molecule agonists of the progesterone receptor (PR) signaling pathway (AID 1346784); note: nearly all actives have a fitted effect of over 30% in size
Summary of the method: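 Using charcoal-stripped serum (2%) to limit endogenous steroids, PR-UAS-bla HEK 293T cells received compounds for 16 hr at 37C after 6 hr plating; beta-lactamase FRET fluorescence was recorded following 2 hr substrate loading at room temperature.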

[8] = target: Progesterone receptor (Homo sapiens) (UniProt P06401); assay: qHTS assay to identify small molecule antagonists of the progesterone receptor (PR) signaling pathway (AID 1346795; active = well fitted inhibition curve with a large enough effect in the signal ratio in the repeat runs, not every such curve was filed as active; the % refers to the signal ratio)
Summary of the method: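 Inhibition of R5020-induced (1 nM final) beta-lactamase reporter signal in PR-UAS-bla HEK293T cells was scored by FRET fluorescence after overnight (16 hr) compound treatment.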

[9] = qHTS assay to identify small molecule agonists of the progesterone receptor (PR) signaling pathway - cell viability counter screen (AID 1346799); note: nearly all actives have a fitted effect of over 45% in size
Summary of the method: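 Cytotoxicity in PR-bla HEK293T cells: 16 h compound, 37C; CellTiter-Glo added post-FRET read; luminescence after 30 min RT.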

[10] = qHTS assay to identify small molecule antagonists of the TGF-beta/Smad signaling pathway - cell viability counter screen (AID 1346824; active = well fitted curve in the direction sought with a large enough effect in the repeat runs; an effect the other way counts as inactive or inconclusive; note: nearly all actives have a fitted effect of over 50% in size)
Summary of the method: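 SBE-bla HEK 293T cells, incubated overnight, then compound plus 0.25 ng/mL TGF-beta1 (stock added) for 5 hr at 37 C. Viability was read in the same wells by CellTiter-Glo luminescence after 30 min at room temperature.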

[11] = qHTS assay to identify small molecule agonists of the TGF-beta/Smad signaling pathway - cell viability counter screen (AID 1346829; active = well fitted curve in the direction sought with a large enough effect in the repeat runs; an effect the other way counts as inactive or inconclusive; note: top concentration of the series differs between compounds; nearly all actives have a fitted effect of over 45% in size)
Summary of the method: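 Compound-treated SBE-bla HEK 293T cells (5 hr, 37 C) were assessed for viability with CellTiter-Glo in parallel with the reporter read.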

[12] = qHTS assay to identify small molecule agonists of the TGF-beta/Smad signaling pathway (AID 1346859; active = well fitted activation curve with a large enough effect in the signal ratio in the repeat runs, not every such curve was filed as active; the % refers to the signal ratio; note: series mostly up to about 77 µM)
Summary of the method: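 Stable Smad binding element-beta-lactamase HEK 293T cells; 5 hr compound exposure at 37 C under 5% CO2; 2 hr room-temperature substrate step; fluorescence excited at 405 nm, collected at 460 nm and 530 nm.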

[13] = target: Thyrotropin-releasing hormone receptor (Homo sapiens) (UniProt P34981); assay: qHTS assay to identify small molecule antagonists of the thyrotropin-releasing hormone receptor (TRHR) signaling pathway (AID 1346877; active = well fitted inhibition curve with a large enough effect in the repeat runs, not every such curve was filed as active; note: series mostly up to about 51 µM)
Summary of the method: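 In this cell-based calcium flux format, HEK293 cells expressing TRHR received test compound for 5 min before the agonist TRH (1 nM final). Dye loading lasted 2 h at 37 °C.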

[14] = qHTS assay to identify small molecule agonists of the estrogen receptor beta (ER-beta) signaling pathway - cell viability counter screen (AID 1259380; active = well fitted curve in the direction sought with a large enough effect in the repeat runs; an effect the other way counts as inactive or inconclusive; note: nearly all actives have a fitted effect of over 30% in size; note: potency is the fitted concentration of half-maximal effect)
Summary of the method: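 Viability of ER-beta-UAS-bla HEK293T cells was determined by CellTiter-Glo luminescence following 16 hr treatment with test compounds at 37C.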

[15] = target: Androgen receptor (Homo sapiens) (UniProt P10275); assay: qHTS assay to identify small molecule agonists of the androgen receptor (AR) signaling pathway in the presence of an antagonist (AID 1259381); note: nearly all actives have a fitted effect of over 15% in size
Summary of the method: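 Here, 15-concentration compound series were pin-transferred onto MDA-kb2 MMTV-luciferase cells already dosed with nilutamide (3.0uM final). After 16hr at 37C, ONE-Glo was added and luminescence read 30min later at room temperature.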

[16] = qHTS assay to identify small molecule antagonists of the estrogen receptor beta (ER-beta) signaling pathway - cell viability counter screen (AID 1259382; active = well fitted curve in the direction sought with a large enough effect in the repeat runs; an effect the other way counts as inactive or inconclusive; note: series mostly up to about 92 µM; nearly all actives have a fitted effect of over 55% in size)
Summary of the method: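 Tox21 10K library tested in qHTS format on ER-beta-bla HEK293T cells stimulated with 1nM E2; 16 hr treatment at 37C. Same-well CellTiter-Glo luminescence served as the cell viability measure.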

[17] = qHTS assay to identify small molecule agonists or antagonists of the thyroid stimulating hormone receptor (TSHR) signaling pathway - wild type cell line counter screen (AID 1259384)
Summary of the method: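 Wild-type Hek293 cells, 800/well, 18 h at 37C, then compound with Ro20-1724 for 30 min RT. cAMP by HTRF (cAMP-d2/anti-cAMP cryptate), 1 h RT, fluorescence read. 15 concentrations, triplicates.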

[18] = qHTS assay to identify small molecule antagonists of the progesterone receptor (PR) signaling pathway - cell viability counter screen (AID 1346798; active = well fitted curve in the direction sought with a large enough effect in the repeat runs; an effect the other way counts as inactive or inconclusive; note: series mostly up to about 92 µM; nearly all actives have a fitted effect of over 50% in size)
Summary of the method: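 ATP content as viability readout: CellTiter-Glo luminescence, 30 min room temperature, in PR-UAS-bla HEK293T cells after 16 hr compound/R5020 treatment at 37C and 5% CO2.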

[19] = target: Estrogen receptor (Homo sapiens) (UniProt P03372); assay: qHTS assay to identify small molecule agonists of the estrogen receptor alpha (ER-alpha) signaling pathway in the presence of an antagonist (AID 1259383); note: top concentration of the series differs between compounds; nearly all actives have a fitted effect of over 15% in size
Summary of the method: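 In VM7Luc4E2 cells, 4,000 per well, compounds at 15 concentrations were co-incubated 22hr at 37C with 10.0nM final ICI-182,780. Luminescence from the stably transfected 4×ERE-luciferase reporter was recorded 30min after ONE-Glo addition.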

[20] = target: Thyrotropin receptor (Homo sapiens) (UniProt P16473); assay: qHTS assay to identify small molecule antagonists of the thyroid stimulating hormone receptor (TSHR) signaling pathway (AID 1259385); note: nearly all actives have a fitted effect of over 20% in size
Summary of the method: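 TSHR-HEK293 cells (800/well) plated 18 h, then compounds with Ro20-1724 and TSH at 1.5 ng/mL final, 30 min at room temperature. cAMP quantified by HTRF (cAMP-d2/anti-cAMP-cryptate, 1 h); 15 concentrations in triplicate.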
% is set by controls: 0 for no effect and ±100 for the full control effect.

Sequence of Estrogen receptor beta (Homo sapiens) (Q92731 whole entry, looked up): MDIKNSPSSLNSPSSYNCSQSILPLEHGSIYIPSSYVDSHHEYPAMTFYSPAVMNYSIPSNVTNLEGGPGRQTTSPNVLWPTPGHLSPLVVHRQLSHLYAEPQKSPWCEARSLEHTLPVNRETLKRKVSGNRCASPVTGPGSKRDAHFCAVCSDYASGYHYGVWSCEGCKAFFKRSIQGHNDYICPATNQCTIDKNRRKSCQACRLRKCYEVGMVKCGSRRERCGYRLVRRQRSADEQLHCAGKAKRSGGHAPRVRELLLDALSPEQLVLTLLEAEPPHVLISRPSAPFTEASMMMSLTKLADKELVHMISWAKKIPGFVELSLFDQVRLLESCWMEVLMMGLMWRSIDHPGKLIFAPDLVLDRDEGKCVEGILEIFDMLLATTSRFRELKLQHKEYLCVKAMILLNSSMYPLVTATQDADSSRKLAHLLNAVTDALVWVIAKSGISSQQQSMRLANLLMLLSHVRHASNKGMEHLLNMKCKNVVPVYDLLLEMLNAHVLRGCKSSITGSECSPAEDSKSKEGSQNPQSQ
Sequence of Thyrotropin receptor (Homo sapiens) (P16473 whole entry, looked up): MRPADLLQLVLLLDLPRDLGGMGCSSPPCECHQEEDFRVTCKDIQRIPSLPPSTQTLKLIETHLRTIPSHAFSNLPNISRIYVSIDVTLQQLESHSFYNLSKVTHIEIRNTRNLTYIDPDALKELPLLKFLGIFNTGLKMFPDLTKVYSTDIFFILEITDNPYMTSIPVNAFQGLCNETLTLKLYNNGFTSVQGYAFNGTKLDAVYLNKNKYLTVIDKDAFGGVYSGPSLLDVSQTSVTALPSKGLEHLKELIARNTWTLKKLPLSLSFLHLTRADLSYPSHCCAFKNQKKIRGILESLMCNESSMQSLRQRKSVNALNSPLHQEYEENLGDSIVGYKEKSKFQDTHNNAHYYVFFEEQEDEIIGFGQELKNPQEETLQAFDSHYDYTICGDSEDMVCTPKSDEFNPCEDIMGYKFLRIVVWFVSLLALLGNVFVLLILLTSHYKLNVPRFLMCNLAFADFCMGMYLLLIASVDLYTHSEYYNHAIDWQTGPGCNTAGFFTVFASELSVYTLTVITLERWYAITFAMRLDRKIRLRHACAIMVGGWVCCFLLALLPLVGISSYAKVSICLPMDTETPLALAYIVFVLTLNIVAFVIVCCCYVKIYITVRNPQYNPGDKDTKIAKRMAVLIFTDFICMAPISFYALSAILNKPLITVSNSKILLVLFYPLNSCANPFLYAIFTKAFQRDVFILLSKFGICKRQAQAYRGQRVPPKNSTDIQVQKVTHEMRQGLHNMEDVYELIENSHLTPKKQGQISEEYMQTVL
Sequence of Progesterone receptor (Homo sapiens) (P06401 whole entry, looked up): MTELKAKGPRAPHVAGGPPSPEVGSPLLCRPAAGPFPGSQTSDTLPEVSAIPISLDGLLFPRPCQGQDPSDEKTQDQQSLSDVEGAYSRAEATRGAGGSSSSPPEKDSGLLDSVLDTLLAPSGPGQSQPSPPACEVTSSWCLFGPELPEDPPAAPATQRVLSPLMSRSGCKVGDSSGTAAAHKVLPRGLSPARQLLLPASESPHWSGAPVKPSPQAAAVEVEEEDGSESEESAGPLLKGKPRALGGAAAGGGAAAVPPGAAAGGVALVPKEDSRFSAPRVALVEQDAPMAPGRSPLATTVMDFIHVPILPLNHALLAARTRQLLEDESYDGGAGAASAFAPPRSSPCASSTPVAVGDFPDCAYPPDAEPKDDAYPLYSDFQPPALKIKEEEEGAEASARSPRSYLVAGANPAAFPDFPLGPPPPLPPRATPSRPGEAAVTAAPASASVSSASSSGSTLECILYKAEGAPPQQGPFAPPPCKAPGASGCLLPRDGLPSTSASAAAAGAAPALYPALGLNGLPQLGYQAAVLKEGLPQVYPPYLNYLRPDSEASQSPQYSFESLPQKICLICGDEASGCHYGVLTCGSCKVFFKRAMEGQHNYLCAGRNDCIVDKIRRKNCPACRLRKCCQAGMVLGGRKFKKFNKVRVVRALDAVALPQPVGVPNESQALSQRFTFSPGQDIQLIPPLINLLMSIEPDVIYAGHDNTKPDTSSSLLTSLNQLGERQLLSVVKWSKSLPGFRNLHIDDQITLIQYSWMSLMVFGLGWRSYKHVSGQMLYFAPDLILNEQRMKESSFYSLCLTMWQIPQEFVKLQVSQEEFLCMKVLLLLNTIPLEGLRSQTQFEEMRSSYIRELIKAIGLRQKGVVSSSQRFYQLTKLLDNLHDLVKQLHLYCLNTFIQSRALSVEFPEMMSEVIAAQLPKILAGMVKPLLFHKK
Sequence of Androgen receptor (Homo sapiens) (P10275 whole entry, looked up): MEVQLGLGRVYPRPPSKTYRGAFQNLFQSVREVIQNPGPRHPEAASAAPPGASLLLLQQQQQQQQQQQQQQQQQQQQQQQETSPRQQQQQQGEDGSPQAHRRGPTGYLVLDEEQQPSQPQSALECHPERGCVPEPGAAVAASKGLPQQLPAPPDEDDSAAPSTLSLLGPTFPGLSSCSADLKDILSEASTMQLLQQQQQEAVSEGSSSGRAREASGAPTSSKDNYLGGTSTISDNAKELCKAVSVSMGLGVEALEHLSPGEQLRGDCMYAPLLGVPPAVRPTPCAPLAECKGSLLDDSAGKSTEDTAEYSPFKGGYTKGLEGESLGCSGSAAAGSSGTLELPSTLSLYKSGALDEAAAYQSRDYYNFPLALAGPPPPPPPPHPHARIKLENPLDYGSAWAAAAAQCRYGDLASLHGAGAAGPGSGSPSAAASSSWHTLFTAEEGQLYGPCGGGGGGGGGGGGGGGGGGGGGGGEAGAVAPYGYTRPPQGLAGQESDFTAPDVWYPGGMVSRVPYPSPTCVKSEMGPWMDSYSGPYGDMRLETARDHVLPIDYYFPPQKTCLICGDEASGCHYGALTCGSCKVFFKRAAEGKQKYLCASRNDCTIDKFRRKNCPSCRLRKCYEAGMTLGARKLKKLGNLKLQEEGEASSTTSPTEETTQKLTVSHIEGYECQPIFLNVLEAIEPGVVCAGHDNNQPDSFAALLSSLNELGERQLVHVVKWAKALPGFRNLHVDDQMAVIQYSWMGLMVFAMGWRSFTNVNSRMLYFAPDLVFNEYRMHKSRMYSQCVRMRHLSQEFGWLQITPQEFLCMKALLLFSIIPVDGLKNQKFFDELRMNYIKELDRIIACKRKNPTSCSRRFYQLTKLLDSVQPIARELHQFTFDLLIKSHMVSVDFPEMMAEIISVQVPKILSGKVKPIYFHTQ
Sequence of Estrogen receptor (Homo sapiens) (P03372 whole entry, looked up): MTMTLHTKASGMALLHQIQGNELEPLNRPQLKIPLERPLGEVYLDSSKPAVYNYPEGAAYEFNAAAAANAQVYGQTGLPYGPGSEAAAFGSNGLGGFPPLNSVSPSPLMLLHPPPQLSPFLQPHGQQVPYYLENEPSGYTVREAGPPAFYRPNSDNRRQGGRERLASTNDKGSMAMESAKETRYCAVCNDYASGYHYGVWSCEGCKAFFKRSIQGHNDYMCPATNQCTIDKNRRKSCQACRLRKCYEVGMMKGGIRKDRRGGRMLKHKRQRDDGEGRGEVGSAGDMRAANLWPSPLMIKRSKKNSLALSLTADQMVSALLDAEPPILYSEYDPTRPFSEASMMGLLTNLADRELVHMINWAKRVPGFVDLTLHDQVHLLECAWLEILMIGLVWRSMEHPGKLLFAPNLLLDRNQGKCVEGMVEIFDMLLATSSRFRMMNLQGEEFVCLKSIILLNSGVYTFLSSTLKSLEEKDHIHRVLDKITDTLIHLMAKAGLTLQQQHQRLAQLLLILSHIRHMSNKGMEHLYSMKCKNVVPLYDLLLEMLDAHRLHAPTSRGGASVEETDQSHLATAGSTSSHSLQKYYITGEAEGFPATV
Sequence of Thyrotropin-releasing hormone receptor (Homo sapiens) (P34981 whole entry, looked up): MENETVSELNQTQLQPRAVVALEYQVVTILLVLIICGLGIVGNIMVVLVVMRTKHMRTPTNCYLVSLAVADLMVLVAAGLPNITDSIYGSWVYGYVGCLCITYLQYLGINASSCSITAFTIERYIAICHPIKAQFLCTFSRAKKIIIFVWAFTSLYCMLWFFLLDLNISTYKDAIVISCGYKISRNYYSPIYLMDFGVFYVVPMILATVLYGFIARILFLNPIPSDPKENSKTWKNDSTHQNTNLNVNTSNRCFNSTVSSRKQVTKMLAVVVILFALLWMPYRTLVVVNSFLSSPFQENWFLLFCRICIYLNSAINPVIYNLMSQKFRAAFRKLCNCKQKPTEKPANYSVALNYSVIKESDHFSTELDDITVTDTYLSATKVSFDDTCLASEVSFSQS

O=C(O)CN(CCN(CC(=O)O)CC(=O)O)CCN(CC(=O)O)CC(=O)O
active: Potency [4] 5.8 µM
inactive: activity change [1] 0.166% [at 18.9 µM, hits give high values] | activity change, negative = inhibition [2] -28.7% [at 19 µM] | activation [3] -4.18% [at 19 µM] | activity change, negative = cytotoxicity [5] -0.118% [at 19 µM] | activity change, negative = cytotoxicity [6] -0.23% [at 19 µM] | activation [7] 9.07% [at 19 µM] | activity change, negative = inhibition [8] -12.7% [at 18.9 µM] | activity change, negative = cytotoxicity [9] -4.49% [at 19 µM] | viability change, negative = cytotoxic [10] 3.31% [at 15.8 µM] | activity change, negative = cytotoxicity [11] 9.66% [at 15.8 µM] | activation [12] 3.97% [at 15.8 µM] | activity, negative = inhibition [13] 0.832% [at 10.5 µM]

C[C@@H](N)C(=O)O
inactive: Potency [1] | Potency [5] | Potency [14] | Potency [15] | outcome [16] | outcome [17] | Potency [6] | Potency [7] | Potency [8] | Potency [18] | Potency [9] | outcome [10] | outcome [11] | outcome [12]
active: Potency [2] 21.1 µM

CCCCCCn1c(=O)c2c(ncn2C)n(C)c1=O
inactive: Potency [1] | Potency [2] | outcome [3] | Potency [4] | Potency [14] | Potency [15] | outcome [16] | Potency [19] | Potency [20] | Potency [6] | Potency [7] | Potency [8] | Potency [18] | Potency [9] | outcome [10] | outcome [11] | outcome [12]

Cc1cc2nc(N)sc2cc1C
inactive: Potency [1] | Potency [2] | Potency [5] | Potency [15] | outcome [17] | Potency [6] | Potency [7] | Potency [18] | Potency [9] | outcome [10] | outcome [11] | outcome [12]
active: Potency [14] 30.9 µM

Cn1cnc2c(F)c(Nc3ccc(Br)cc3Cl)c(C(=O)NOCCO)cc21
inactive: Potency [1] | Potency [2] | outcome [3] | Potency [4] | Potency [14] | Potency [15] | outcome [16] | Potency [6] | Potency [7] | Potency [8] | Potency [18] | outcome [10] | outcome [11] | outcome [12]

COC(C)CCO (stereo unspecified)
inactive: Potency [1] | Potency [2] | Potency [5] | Potency [14] | Potency [15] | outcome [16] | outcome [17] | Potency [20] | Potency [6] | Potency [7] | Potency [8] | Potency [18] | Potency [9] | outcome [10] | outcome [11] | outcome [12] | outcome [13]

COc1ccc(Nc2ccc(OC)cc2)cc1
inactive: Potency [1] | Potency [2] | outcome [3] | Potency [4] | Potency [14] | outcome [16] | Potency [19] | Potency [20] | Potency [7] | Potency [9] | outcome [10] | outcome [12]
